Screens: PubChem, several laboratories
Shown are actives, neighbours in structure and some others; about 4% of the full set was active somewhere.
NR3A LBD binder: modulates the human NR3A ligand-binding domain; NR3A LBD differential scanning fluorimetry, Tm shift; 0% = protein alone, 100% = glycine-bound protein; Tm shift relative to glycine control, % at 25 µM; 340,000 tested, 2.5% active; AID 1259313;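 active = melting temperature shift of at least 10% of the positive control shift, at one fixed dose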
ADAM10 inh: ADAM10 inhibition, QFRET primary screen. O14672. 370,000 tested, 0.62% active. inhibition, % at 7 µM. recombinant ADAM10, EDANS/DABCYL FRET peptide cleavage, 3 h;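 active = inhibition above a per-campaign cutoff equal to the mean of compounds falling between control-based bounds plus 3 SD, cut at about 20% in these data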
ADAM17 inh: inhibits human ADAM17; 370,000 tested, 0.83% active; recombinant ADAM17, EDANS/DABCYL FRET peptide cleavage; inhibition, % at 6.95 µM; P78536; AID 720648;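 active = inhibition above the mean of compounds lying between control limits plus 3 SD, set per campaign, cut at about 8.5% in these data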
aDG glyco act: increases alpha dystroglycan glycosylation; Pro5-aDG cells, alpha-DG glycosylation AlphaScreen (IIH6); 0% Pro5, 100% B10-LARGE cell signal; activation, % at 10 µM; 360,000 tested, 0.22% active; AID 624168;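 active = activation of at least 8% versus controls, or a plate z-score of at least 8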;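 also: Pro5 are CHO cells carrying HIG-tagged alpha-DG that lacks glycosylation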
FAS TE block: FAS thioesterase (human) inhibition | P49327 | recombinant FAS-TE, OMFH fluorogenic substrate, fluorescence endpoint | inhibition, % at 15 µM | 360,000 tested, 0.67% active | AID 602261;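 active = compounds whose normalised, plate-corrected inhibition of enzyme fluorescence in the single-dose primary screen is 50% or more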
Target sequence (P49327 whole entry, looked up): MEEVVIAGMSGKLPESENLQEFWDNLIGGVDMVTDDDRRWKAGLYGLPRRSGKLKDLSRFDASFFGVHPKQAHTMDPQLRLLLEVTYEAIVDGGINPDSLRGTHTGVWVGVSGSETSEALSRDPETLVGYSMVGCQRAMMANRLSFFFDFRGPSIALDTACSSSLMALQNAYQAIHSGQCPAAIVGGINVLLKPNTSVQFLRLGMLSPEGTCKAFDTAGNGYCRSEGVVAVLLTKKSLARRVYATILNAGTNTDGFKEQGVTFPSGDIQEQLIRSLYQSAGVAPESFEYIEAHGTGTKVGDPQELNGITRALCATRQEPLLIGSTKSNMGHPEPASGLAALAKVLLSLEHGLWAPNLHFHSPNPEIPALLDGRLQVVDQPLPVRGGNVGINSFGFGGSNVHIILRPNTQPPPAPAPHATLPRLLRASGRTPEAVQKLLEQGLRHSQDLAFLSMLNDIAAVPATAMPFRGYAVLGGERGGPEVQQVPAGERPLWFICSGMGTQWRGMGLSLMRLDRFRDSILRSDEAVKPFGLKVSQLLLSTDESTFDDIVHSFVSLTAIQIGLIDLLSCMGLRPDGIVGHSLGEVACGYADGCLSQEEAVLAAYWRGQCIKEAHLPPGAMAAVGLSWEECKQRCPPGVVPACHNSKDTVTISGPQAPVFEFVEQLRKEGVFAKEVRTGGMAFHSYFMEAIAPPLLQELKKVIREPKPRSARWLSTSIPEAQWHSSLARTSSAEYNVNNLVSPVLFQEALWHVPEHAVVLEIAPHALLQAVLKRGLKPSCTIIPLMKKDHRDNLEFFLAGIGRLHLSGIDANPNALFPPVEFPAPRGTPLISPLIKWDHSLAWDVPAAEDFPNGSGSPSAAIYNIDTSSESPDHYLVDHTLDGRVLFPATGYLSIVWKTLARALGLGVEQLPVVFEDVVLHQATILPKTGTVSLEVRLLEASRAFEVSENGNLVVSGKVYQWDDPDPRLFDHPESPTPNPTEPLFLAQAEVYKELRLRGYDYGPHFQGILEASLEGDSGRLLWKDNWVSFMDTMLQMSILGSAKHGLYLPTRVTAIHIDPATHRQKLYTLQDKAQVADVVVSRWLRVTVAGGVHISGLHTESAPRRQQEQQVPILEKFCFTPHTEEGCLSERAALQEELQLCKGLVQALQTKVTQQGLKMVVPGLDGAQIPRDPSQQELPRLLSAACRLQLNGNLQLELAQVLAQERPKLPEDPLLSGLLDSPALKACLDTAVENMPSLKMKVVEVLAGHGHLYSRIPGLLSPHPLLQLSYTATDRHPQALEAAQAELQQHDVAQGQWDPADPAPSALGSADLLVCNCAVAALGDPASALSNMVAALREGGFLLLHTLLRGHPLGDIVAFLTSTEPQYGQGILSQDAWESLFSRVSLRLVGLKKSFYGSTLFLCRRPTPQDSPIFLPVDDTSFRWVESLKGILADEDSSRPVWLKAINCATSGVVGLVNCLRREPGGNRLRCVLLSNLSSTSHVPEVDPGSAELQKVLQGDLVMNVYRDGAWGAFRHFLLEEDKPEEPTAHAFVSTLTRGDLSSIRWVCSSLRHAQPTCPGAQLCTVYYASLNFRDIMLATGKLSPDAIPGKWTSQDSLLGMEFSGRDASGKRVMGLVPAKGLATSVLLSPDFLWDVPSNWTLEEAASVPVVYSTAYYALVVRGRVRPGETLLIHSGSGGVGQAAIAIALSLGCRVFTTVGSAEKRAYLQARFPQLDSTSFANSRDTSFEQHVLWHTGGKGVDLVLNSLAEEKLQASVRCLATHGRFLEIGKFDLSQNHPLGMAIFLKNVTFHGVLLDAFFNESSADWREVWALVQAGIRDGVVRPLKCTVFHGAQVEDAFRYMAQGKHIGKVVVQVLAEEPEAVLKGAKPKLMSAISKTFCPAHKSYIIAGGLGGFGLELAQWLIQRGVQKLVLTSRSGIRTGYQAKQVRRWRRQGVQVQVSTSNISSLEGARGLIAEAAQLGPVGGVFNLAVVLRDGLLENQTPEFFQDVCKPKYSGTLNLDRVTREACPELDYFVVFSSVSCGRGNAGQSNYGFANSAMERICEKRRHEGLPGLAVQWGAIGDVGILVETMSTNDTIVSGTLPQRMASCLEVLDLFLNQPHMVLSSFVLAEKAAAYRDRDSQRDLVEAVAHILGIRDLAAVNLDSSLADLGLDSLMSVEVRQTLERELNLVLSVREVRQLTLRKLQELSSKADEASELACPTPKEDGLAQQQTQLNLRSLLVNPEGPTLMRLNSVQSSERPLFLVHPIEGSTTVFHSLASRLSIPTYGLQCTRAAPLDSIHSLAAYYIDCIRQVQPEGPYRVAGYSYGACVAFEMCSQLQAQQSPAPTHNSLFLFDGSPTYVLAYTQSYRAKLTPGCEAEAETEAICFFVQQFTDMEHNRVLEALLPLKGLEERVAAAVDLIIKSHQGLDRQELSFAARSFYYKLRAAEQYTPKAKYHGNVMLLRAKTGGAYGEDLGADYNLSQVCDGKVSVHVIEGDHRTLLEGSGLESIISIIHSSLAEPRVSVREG
Of the large screens only hits and unclear results are named; the others gave an inactive call; ! = not confirmed by another sample.

COc1ccc(C(=O)O/N=C(\N)c2ccccc2)cc1	none (no result: NR3A LBD binder)
CCN(CC)c1nc(Nc2ccccc2)nc(Oc2ccc(C(=O)OC)cc2)n1	NR3A LBD binder 14
COC(=O)C1=C(C(=O)OC)[C@@H]2N(Cc3ccccc3)c3ccccc3[C@@]23C[C@@H](C(=O)OC)N(C(=O)c2cccs2)C3=N1	none
O=C(O)C1C2C=CC(C2)C1C(=O)OC1CC2CCC1C2 (configuration not stated)	NR3A LBD binder 14
COc1ccc(S(=O)(=O)N2CCCCC2)cc1NC(=O)Cn1c(=O)cnc2ccccc21	NR3A LBD binder 12
COc1cccc(/C=C/C(=O)Nc2cccc(C(C)=O)c2)c1OC	NR3A LBD binder 15.3
Cc1cccc(C(=O)Nc2ccc(C(=O)/C=C/c3cccnc3)cc2)c1	NR3A LBD binder 24
CCc1ccc(OCC(=O)NC(NC(=S)Nc2ccccc2)C(Cl)(Cl)Cl)cc1 (configuration not stated)	NR3A LBD binder 23
COc1ccc(Oc2cccc3c2S(=O)(=O)N(C2CC2)C[C@@H](COCc2ccccc2)O3)cc1	none (no result: NR3A LBD binder, aDG glyco act, FAS TE block)
COc1ccccc1NS(=O)(=O)c1cc([N+](=O)[O-])ccc1N/N=C/c1c[nH]c2ccccc12	NR3A LBD binder 23
Clc1ccc2c(c1)c1cc(Cl)ccc1n2CN1CCOCC1	NR3A LBD binder 11
O=C(N/N=C1/SCC(=O)N1Cc1ccco1)c1ccccc1F	NR3A LBD binder 16
CCCCn1c(SCC(=O)N2CCC(C)CC2)nc2cc(S(N)(=O)=O)ccc21	none (no result: ADAM10 inh, ADAM17 inh)
Cn1c(=N)n(CC(=O)c2cccs2)c2ccccc21	none
O=C(Cn1nnc(-c2ccccc2F)n1)Nc1ccc(Cl)cc1	none (no result: NR3A LBD binder, aDG glyco act, FAS TE block)
COc1ccccc1N1CCN(C(=O)Nc2ccc(F)c(Cl)c2)CC1	none
COc1cc(N/C(=C\C(=O)c2ccccc2)c2ccccc2)ccc1Cl	none (no result: NR3A LBD binder, aDG glyco act, FAS TE block)
CCN(CC(=O)Nc1ccccc1C(F)(F)F)C(=O)Cc1sc(C)nc1-c1ccc(F)cc1	none
CCc1c(C)sc(NC(=S)N2CC(C)OC(C)C2)c1C(=O)OC (configuration not stated)	NR3A LBD binder 13
CCOc1ccccc1NC(=O)c1ccc(OCC(=O)N2CCOCC2)c(OC)c1	none
Cc1onc(-c2ccccc2)c1C(=O)NCc1ccc(F)cc1	NR3A LBD binder 11
CC(=O)Nc1ccc2cc3ccc(NC(C)=O)cc3nc2c1	NR3A LBD binder 10
CCCN(CC(=O)Nc1ccc(C(N)=O)cc1)CC(=O)Nc1ccc(Cl)cc1Cl	none
CS(=O)(=O)c1ccc(NC(=O)c2cccc(-n3cnnn3)c2)cc1	none
COc1ccc(CNC(=O)CC(NC(N)=O)c2ccccc2Cl)cc1OC (configuration not stated)	none
COc1ccc(/C(C)=N/Nc2cccc(C(=O)O)c2)cc1OC	none
O=C(CSc1nc2ccc([N+](=O)[O-])cc2[nH]1)c1ccc2ccccc2c1	NR3A LBD binder 22.8
COc1cc(-c2nc(C(=O)NC3CCN(Cc4ccccc4)CC3)cc3c2[nH]c2ccccc23)cc(OC)c1OC	FAS TE block 77 (no result: ADAM10 inh, ADAM17 inh)
Cc1cccc(N2CCN(c3ccc(N4C(=O)CCCC4=O)cc3[N+](=O)[O-])CC2C)c1 (configuration not stated)	none
CC1(C)CC(CC(=O)NC(=S)Nc2ccc([N+](=O)[O-])cc2)C(=O)O1 (configuration not stated)	NR3A LBD binder 10
CCC(Oc1ccccc1)C(=O)Nc1ccccc1C(=O)N1CCOCC1 (configuration not stated)	NR3A LBD binder 12.6
O=C(NCC1CC1)c1ccc2nc([C@@H]3O[C@H](CO)[C@H](O)[C@H](O)[C@H]3O)[nH]c2c1	none (no result: NR3A LBD binder)
Cc1ccc2nc(C)c3c(c2c1)N(c1ccc(F)cc1)CC3	none
CCOc1ccc(OCCSc2nc3ccccc3o2)cc1	NR3A LBD binder 21
O=C(Nc1nc(-c2ccccn2)cs1)c1ccc(Br)s1	NR3A LBD binder 26.1
Brc1ccccc1OCCCn1cnc2ccccc21	none
O=C1/C(=C/c2ccc([N+](=O)[O-])cc2)Oc2cc(O)ccc21	none
CC1(C)Cc2c(sc(NC(=O)c3ccccc3)c2C(=O)O)CO1	NR3A LBD binder 10.1
Cc1cccc(NC(=O)Nc2c(C)n(C)n(-c3ccccc3)c2=O)c1	none
C=C(C)C(O)Cc1c(OC)ccc(C(=O)/C=C/c2ccc(O)cc2)c1O (configuration not stated)	NR3A LBD binder 25.0
O=C(NCCc1ccncc1)Nc1ccc(Cl)c(Cl)c1	NR3A LBD binder 18
CCC(C)NC(=O)CCC(=O)NNc1nc2ccccc2c2nc(C)nn12 (configuration not stated)	none
Cc1ccc(C(=O)Nc2ccc(NC(=O)c3cccs3)cc2)cc1[N+](=O)[O-]	NR3A LBD binder 29
C=CCn1c(-c2ccccc2)nc(=S)c2c1CC(C)(C)OC2	none
Cc1cccnc1NC(=O)c1csnn1	NR3A LBD binder 10
COC(=O)Nc1nc2c(C)cccc2s1	none
Nc1n[nH]c(N)c1N=Nc1ccc2c(c1)OCO2	none
O=[N+]([O-])c1ccccc1N/N=C/c1ccccc1	none
Nc1ccc(C(=O)NNC(=O)C2COc3ccccc3O2)cc1[N+](=O)[O-] (configuration not stated)	none
c1ccc2c(CCc3ccncc3)cccc2c1	none
Cc1ccccc1C(=O)Nc1ccc(-c2nc3ccc(C(=O)c4ccccc4)cc3[nH]2)cc1	NR3A LBD binder 17
O=C(NNC(=O)C1CC=CCC1)c1ccccc1Br (configuration not stated)	none
O=C(Nc1ccccc1)Nc1ccc(Br)c(Cl)c1	NR3A LBD binder 30
CN(C)CCC(c1ccc(Cl)cc1)c1ccccn1 (configuration not stated)	NR3A LBD binder 16!
C/C(=N\NC(=O)c1ccc2c(c1)OCO2)c1ccc(NS(C)(=O)=O)cc1	none
CCc1nnc(NC(=O)c2ccc(S(=O)(=O)N(CCOC)CCOC)cc2)s1	none
COc1ccccc1-c1nnc(SCC(=O)NC2CCCCC2)n1N	none
